Screening results from PubChem.
An excerpt weighted towards active compounds, which were near 9.3% of everything screened.
ELG1 DNA repair: blocks ELG1-dependent DNA repair in HEK293T cells | HEK293T ELG1-luciferase reporter, luminescence, 16 h; DNA damage induced by 5-fluorouridine | Potency, µM (top dose mostly 46.1 µM), actives largely listed as inhibitors | 2.3% of 330,000 active | AID 504467; also: nearly all actives have a fitted effect of over 55% in size
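Step one: seed 2,000 cells per well. Step two: pin-transfer compound or DMSO alongside 5-fluorouridine. Step three: incubate 16 hr, 37 °C, 5% CO2. Step four: add ONE-Glo, wait 30 min, read luminescence.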
Rab9 prom act: Rab9 promoter activation. Huh7 Rab9 promoter-luciferase reporter, luminescence, 24 h. 2.8% of 320,000 active. Potency, µM (top dose mostly 9.22 µM), usual class: activators; also: nearly all actives have a fitted effect of over 60% in size
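Huh7 cells stably carrying a Rab9 promoter-luciferase reporter, 1500 cells per well in OP-MEM I with 10% FBS, treated with compound 24 hours at 37C. Luciferase activity read by luminescence after 10 minutes with Amplite reagent.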
ELG1 genotoxic: inducers of genotoxicity in HEK293T ELG1-luciferase cells. HEK293T ELG1-luciferase reporter, luminescence, 16 h. Potency, µM (series often up to 46 µM), hits mostly activators. 1.3% of 330,000 active. AID 504466; also: nearly all actives have a fitted effect of over 60% in size
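Step 1: seed 2,000 HEK293T ELG1-luciferase cells per well. Step 2: add compound or DMSO, incubate 16 hr at 37 °C. Step 3: ONE-Glo, 30 min at room temperature, read luminescence.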
NPC1 promoter act: activators of NPC1 promoter; Huh7 NPC1 promoter luciferase reporter, 24 h; Potency, µM (top dose mostly 9.22 µM), most hits filed as activators; 2.4% of 320,000 active; AID 485313; also: nearly all actives have a fitted effect of over 60% in size
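Stable NPC1-promoter luciferase Huh7 line; cpd (DMSO) 24 h, 37 °C, 5% CO2; Amplite luciferase reagent 10 min RT; luminescence readout. qHTS format.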
FLuc counter: inhibits or activates purified firefly luciferase, miR-21 counter-screen | P08659 | purified FLuc, Km substrates, luminescence inhibition | Potency, µM (doses to about 57.5 µM), hits mostly inhibitors | 6.9% of 360,000 active | AID 588342; also: nearly all actives have a fitted effect of over 55% in size
Target sequence (P08659 whole entry, looked up): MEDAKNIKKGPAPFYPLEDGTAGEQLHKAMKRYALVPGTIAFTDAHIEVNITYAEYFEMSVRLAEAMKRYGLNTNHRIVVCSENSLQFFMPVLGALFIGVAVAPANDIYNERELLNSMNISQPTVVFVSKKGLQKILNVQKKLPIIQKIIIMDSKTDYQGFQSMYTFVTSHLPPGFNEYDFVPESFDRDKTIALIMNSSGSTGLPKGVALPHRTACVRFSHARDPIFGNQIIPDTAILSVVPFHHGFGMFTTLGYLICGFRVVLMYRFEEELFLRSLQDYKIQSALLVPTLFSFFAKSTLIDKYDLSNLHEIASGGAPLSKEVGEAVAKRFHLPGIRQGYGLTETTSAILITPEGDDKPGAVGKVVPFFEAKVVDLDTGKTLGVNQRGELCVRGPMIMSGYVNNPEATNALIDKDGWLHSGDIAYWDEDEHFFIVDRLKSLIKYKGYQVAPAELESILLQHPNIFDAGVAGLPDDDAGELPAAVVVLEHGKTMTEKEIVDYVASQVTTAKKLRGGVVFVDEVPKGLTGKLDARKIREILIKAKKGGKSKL
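Biochemical qHTS of compounds, final roughly 60 µM downward over six points, against 10 nM purified firefly luciferase using Km concentrations of substrates (10 uM D-luciferin, 10 uM ATP) in Tris acetate pH 7.5 buffer; luminescence output.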
SMN2 splice up: enhancers of SMN2 splice variant expression; HEK293 SMN2-luciferase splicing reporter, luminescence, 30-36 h; 2.8% of 210,000 active; Potency, µM (highest dose often 46.1 µM), usual class: activators; also: nearly all actives have a fitted effect of over 55% in size
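HEK293 cells carry an SMN2 […]–luciferase reporter in which exon 7 inclusion puts luciferase in frame. Cells were plated 10-12 h before compound addition, then incubated 30-36 h at 37C. ONE-Glo luminescence was read; sodium butyrate at 4.5 mM final served as control.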
Hits are given with their value; 0 = inactive; ? = inconclusive; - = not tested or not shown; [ ] = dose if it differs, or a comment. Calls follow the shape of the dose curve; as a rule, active = well fitted curve in the direction sought with a large enough effect; inconclusive = small, poorly fitted or top-dose-only effect, or another doubt; inactive = no such curve, though single readings can be large; an effect the other way counts as inactive or inconclusive.

SMILES	ELG1 DNA repair	Rab9 prom act	ELG1 genotoxic	NPC1 promoter act	FLuc counter	SMN2 splice up
Cc1ccc2c(Cl)c(C(=O)Nc3ccc4c(c3)OCO4)sc2c1	?	2µM	0	?	0	?
O=C(NC1CCCCCCC1)NC1CCCCC1	?	4µM	?	3.5µM	17µM	?
O=C(Nc1cccc(C(F)(F)F)c1)N1CC2CCCN2c2ccccc21 (configuration not stated)	-	-	-	-	0	-
Cc1ccc(NC(=O)C2CC(O)CN2C(=O)OCc2ccccc2)cc1C (configuration not stated)	0	0	0	0	0	-
CC(NCC(=O)Nc1ccccc1C(=O)NC1CC1)c1cccc(C(F)(F)F)c1 (configuration not stated)	?	0	0	0	0	-
Cc1ccc(C(=O)CSc2cnc3ccccc3n2)cc1C	?	0	9.2µM	0	7.6µM	0
CC(C)(C)c1cc(Br)c(O)c(N=Nc2ccc(S(=O)(=O)N3CCOCC3)cc2)c1	?	0	0	0	0	0
Cc1cc(C)n2cc(CSc3nc4cc(Cl)ccc4o3)nc2n1	0	0	0	0	0	0
N#CCSc1ccc(S(=O)(=O)N2CCOCC2)cn1	0	-	0	-	-	-
c1csc(-c2ncc3ccccn23)c1	?	0	?	0	?	0
O=C(COC(=O)C1CCC1)NCc1ccc(F)cc1	0	0	0	0	0	-
CCc1cc2cccc(C)c2nc1SCC(=O)N1CCN(C(=O)c2ccco2)CC1	?	0	0	0	0	-
CCOCC(=O)Nc1ccc(Br)c(C)c1	?	?	?	0	?	0
Cc1cc(-c2nc3ccccc3s2)ccc1NC(=O)c1cc(Cl)ccc1Cl	-	-	-	-	0	?
NNC(=O)c1nn(-c2ccc(Cl)cc2)cc1O	0	?	0	?	13µM	-
O=c1oc2ccccc2cc1-c1ccc(O)cc1	?	3.5µM	?	?	12µM	?
COc1ccc(CCNCC(=O)Nc2ccccc2C(F)(F)F)cc1	0	0	0	0	0	0
CN1C(=O)Cc2cc(S(=O)(=O)CCC(=O)Nc3ccccc3)ccc21	-	-	-	-	0	-
CN1/C(=C/C(=O)c2cccs2)Sc2ccccc21	?	0	1.3µM	0	1.2µM	7.94µM
S=C(c1ccc(-c2ccc(Cl)cc2)o1)N1CCCCC1	?	1.4µM	2.6µM	1.3µM	1.1µM	5µM
Cc1ccc(NC(=O)c2oc3ccc(S(=O)(=O)N4CCOCC4)cc3c2C)cc1C	?	0	0	0	0	0
COc1ccc(NC(=O)Cn2cnc3ccc(S(=O)(=O)N4CCC(C)CC4)cc3c2=O)c(OC)c1	-	-	-	-	0	0
CCC1(C)Cc2c(sc3nnn(CC(=O)Nc4ccccc4C)c(=O)c23)CO1 (configuration not stated)	10µM	0	0	0	0	0
Cc1cccc(OCCCC(=O)Nc2ccc(N(C)C)cc2)c1	?	?	?	?	8.49µM	0
Cc1cccn2cc(-c3ccccc3)nc12	?	1.8µM	?	1.6µM	3µM	11µM
SMILES	ELG1 DNA repair	Rab9 prom act	ELG1 genotoxic	NPC1 promoter act	FLuc counter	SMN2 splice up
CCCCc1ccc(NC(=O)Nc2cnccn2)cc1	?	0	0	0	?	-
CN(Cc1cccnc1)C(=O)c1ccc2nc(Cc3ccccc3F)oc2c1	?	?	0[9.26 µM]	0	24µM	-
COc1cccc(N=c2oc3ccccc3cc2-c2nc3ccccc3[nH]2)c1	?	1.58µM	?	3.16µM	9.53µM	15.8µM
O=C(/C=C/N1CCOCC1)c1cc2ccccc2o1	?	4µM	?	3.5µM	9.5µM	11µM
O=C1CCCc2nc3c(cc21)C(O)Oc1c-3ccc2ccccc12 (configuration not stated)	?	1.12µM	?	3.16µM	0	0
O=C(NC1CCN(C(=O)N2c3ccccc3Sc3ccccc32)CC1)c1ccccc1Cl	0	0	0	0	0	0
ClC1(Cl)CC1CSc1nnc(-c2ccncc2)o1 (configuration not stated)	?	0	0	?	0	-
O=C(C1CCCCC1)N1CCN(c2nc(-c3ccc(F)cc3)cs2)CC1	21µM	0	0	0	?	0
